Results on eight sequences are retold here after PMC7862700, “An all-to-all approach to the identification of sequence-specific readers for epigenetic DNA modifications on cytosine”.

Common to all, as to assay: DAPPL (digital affinity profiling via proximity ligation, sequencing); 10 mM Tris-HCl pH 7.5, 50 mM NaCl, 1 mM DTT, 4% glycerol, room temperature, 30 min; GST-TFs on glutathione beads, 16-mer random dsDNA library, 0.1% formaldehyde crosslink after washing; high values mean tight binding
Common to all, as to conditions: protein: recombinant; tags: N-terminal GST; dsDNA, one strand shown

In one test the target is T1, ERF (Homo sapiens, UniProt P50548 1-548).
T1 sequence: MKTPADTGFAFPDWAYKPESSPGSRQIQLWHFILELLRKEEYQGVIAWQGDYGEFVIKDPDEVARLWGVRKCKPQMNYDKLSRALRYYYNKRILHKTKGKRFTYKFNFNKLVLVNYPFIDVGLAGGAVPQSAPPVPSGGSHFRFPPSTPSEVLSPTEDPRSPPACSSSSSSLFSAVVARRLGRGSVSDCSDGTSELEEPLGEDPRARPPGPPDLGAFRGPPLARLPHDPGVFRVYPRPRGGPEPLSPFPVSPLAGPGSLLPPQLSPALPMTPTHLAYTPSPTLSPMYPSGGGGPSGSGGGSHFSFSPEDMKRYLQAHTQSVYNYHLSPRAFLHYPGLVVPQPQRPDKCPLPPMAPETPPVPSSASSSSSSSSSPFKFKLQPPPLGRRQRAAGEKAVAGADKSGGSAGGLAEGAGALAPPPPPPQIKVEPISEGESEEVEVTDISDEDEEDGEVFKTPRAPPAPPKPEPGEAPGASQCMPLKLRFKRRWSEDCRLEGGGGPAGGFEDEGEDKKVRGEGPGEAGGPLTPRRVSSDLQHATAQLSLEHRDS
The essentials:
(§1)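 In yeast, human transcription factors were expressed with a GST fusion, then pulled down on glutathione beads and given DNA barcodes. Pooled with a tag-only sample, they were exposed to 200 nmole of a 16-mer random double-stranded DNA library (Tris/NaCl/DTT/glycerol buffer, room temperature, 30 min), washed, crosslinked with 0.1% formaldehyde, proximity-ligated using BsaI/T4 ligase for 1 h at 37 °C, PCR-amplified and read on an Illumina NextSeq500. Each hexamer's frequency of reads for a factor, divided by the matching frequency for the tag-only sample, gives the binding signal.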

The target in a further test is T2, ETV3L (Homo sapiens, UniProt Q6ZN32 1-361).
T2 sequence: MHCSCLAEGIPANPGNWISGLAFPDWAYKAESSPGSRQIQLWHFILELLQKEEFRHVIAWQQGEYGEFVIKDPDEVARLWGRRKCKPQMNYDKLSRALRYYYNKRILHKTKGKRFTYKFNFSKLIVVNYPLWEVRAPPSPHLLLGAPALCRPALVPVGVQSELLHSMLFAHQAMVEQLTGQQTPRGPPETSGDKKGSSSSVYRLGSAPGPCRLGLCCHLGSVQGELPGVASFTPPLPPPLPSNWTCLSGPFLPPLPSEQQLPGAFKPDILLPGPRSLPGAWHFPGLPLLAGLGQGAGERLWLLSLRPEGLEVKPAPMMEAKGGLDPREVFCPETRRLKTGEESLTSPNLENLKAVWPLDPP
The essentials: as §1

The target in the next test is T3, ETS2 (Homo sapiens, UniProt P15036 1-469).
T3 sequence: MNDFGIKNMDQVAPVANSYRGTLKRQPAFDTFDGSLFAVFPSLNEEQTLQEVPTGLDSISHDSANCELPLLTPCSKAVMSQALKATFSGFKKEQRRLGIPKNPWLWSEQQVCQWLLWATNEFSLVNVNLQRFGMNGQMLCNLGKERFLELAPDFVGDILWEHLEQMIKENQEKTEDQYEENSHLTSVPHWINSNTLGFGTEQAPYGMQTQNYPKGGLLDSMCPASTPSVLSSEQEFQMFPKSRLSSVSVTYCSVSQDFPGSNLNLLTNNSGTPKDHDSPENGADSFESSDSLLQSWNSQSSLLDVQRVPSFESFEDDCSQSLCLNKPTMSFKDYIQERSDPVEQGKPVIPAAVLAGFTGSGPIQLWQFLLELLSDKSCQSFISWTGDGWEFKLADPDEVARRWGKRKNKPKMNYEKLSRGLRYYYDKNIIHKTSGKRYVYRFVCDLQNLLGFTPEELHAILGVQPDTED
The essentials: as §1

A further test concerns the target T4, SPDEF (Homo sapiens, UniProt O95238 1-335).
T4 sequence: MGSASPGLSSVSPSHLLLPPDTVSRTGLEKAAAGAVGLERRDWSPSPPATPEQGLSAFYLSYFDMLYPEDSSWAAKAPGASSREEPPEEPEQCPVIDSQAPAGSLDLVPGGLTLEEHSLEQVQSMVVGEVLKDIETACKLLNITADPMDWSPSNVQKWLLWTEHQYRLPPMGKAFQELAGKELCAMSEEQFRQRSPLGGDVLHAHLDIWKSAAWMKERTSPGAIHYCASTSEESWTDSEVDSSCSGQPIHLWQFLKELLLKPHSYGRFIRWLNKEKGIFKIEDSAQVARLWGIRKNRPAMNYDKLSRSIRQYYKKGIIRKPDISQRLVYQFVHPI
The gist of the method:
as §1

The target in a further test is T5, ETV7 (Homo sapiens, UniProt Q9Y603 1-341).
T5 sequence: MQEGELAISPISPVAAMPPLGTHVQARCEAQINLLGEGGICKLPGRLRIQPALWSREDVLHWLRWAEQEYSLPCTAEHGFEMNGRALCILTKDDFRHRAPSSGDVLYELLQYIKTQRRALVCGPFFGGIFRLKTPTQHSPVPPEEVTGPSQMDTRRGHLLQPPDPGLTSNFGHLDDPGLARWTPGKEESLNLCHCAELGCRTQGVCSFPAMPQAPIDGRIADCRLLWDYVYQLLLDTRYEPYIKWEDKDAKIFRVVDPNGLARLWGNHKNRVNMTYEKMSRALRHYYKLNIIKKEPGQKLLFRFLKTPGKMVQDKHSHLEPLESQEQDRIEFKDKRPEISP
The gist of the method: as §1

The target of the next test is T6, ELF5 (Homo sapiens, UniProt Q9UKW6-2 1-255).
T6 sequence: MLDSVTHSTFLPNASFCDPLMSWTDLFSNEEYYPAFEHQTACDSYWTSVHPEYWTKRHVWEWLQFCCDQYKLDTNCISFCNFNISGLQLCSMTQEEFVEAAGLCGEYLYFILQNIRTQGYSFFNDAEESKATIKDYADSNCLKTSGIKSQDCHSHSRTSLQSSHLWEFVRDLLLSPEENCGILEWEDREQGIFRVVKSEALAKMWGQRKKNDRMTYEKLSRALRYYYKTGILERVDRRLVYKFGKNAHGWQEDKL
The gist of the method: as §1

A further test concerns the target T7, ETV3 (Homo sapiens, UniProt P41162-2 1-143).
T7 sequence: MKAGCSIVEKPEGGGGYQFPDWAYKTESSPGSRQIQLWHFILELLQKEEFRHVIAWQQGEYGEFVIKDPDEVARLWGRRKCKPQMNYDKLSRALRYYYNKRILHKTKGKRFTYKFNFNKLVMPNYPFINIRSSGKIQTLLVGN
The gist of the method:
as §1

For another test, the target named is ETV6 (Homo sapiens, UniProt P41212 1-452). The gist of the method: as §1
Chain of ETV6 (P41212 whole entry): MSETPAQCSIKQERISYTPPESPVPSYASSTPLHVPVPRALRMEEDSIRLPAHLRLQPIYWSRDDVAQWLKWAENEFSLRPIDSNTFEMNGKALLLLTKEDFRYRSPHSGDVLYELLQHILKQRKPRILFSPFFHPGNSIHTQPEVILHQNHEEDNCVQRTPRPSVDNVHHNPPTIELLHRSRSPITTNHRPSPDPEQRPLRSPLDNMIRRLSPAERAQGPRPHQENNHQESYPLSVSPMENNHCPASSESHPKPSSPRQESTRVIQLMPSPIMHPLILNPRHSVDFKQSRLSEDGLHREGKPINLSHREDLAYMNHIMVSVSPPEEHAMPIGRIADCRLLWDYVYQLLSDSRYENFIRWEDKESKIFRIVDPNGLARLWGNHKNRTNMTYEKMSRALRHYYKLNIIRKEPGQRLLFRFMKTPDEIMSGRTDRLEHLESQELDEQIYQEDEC

With ATACTG, the binding signal in the test with ERF was 1.14 fold enrichment (6-mer frequency, TF over GST control); in the test with ETV3L, 1.23 fold enrichment (6-mer frequency, TF over GST control); in the test with ETS2, 1.1 fold enrichment (6-mer frequency, TF over GST control); in the test with SPDEF it was 1.18 fold enrichment (6-mer frequency, TF over GST control); with ETV7 it was 1.09 fold enrichment (6-mer frequency, TF over GST control); with ELF5, 1.07 fold enrichment (6-mer frequency, TF over GST control). The binding signal was 1.12 fold enrichment (6-mer frequency, TF over GST control) with ETV3 and 1.07 fold enrichment (6-mer frequency, TF over GST control) with ETV6.
For the sequence TGATCC, the binding signal in the test with ERF was 1.23 fold enrichment (6-mer frequency, TF over GST control); with ETV3L it was 1.28 fold enrichment (6-mer frequency, TF over GST control); with ETS2, 1.25 fold enrichment (6-mer frequency, TF over GST control); with SPDEF it was 1.63 fold enrichment (6-mer frequency, TF over GST control); with ETV7, 1.12 fold enrichment (6-mer frequency, TF over GST control); with ELF5, 1.35 fold enrichment (6-mer frequency, TF over GST control). Moreover, the binding signal with ETV3 is 1.24 fold enrichment (6-mer frequency, TF over GST control); with ETV6 it was 1.26 fold enrichment (6-mer frequency, TF over GST control).
On to GCCTAT, for which the binding signal with ERF was 1.23 fold enrichment (6-mer frequency, TF over GST control); with ETV3L, 1.28 fold enrichment (6-mer frequency, TF over GST control); with ETS2 it was 1.09 fold enrichment (6-mer frequency, TF over GST control); with SPDEF it was 1.27 fold enrichment (6-mer frequency, TF over GST control); with ETV7, 1.24 fold enrichment (6-mer frequency, TF over GST control); in the test with ELF5, 1.15 fold enrichment (6-mer frequency, TF over GST control). Also, the binding signal was 1.21 fold enrichment (6-mer frequency, TF over GST control) with ETV3 and 1.19 fold enrichment (6-mer frequency, TF over GST control) with ETV6.
As to TACAAC, the binding signal with ERF is 1.1 fold enrichment (6-mer frequency, TF over GST control); with ETV3L, 1.11 fold enrichment (6-mer frequency, TF over GST control); with ETS2 it was 1.12 fold enrichment (6-mer frequency, TF over GST control); in the test with SPDEF it was 1.17 fold enrichment (6-mer frequency, TF over GST control); in the test with ETV7, 1.09 fold enrichment (6-mer frequency, TF over GST control); in the test with ELF5, 1.09 fold enrichment (6-mer frequency, TF over GST control). For the same sequence, the binding signal in the test with ETV3 is 1.15 fold enrichment (6-mer frequency, TF over GST control); with ETV6 it was 1.11 fold enrichment (6-mer frequency, TF over GST control).
Turning to TAACGG, the binding signal is 1.04 fold enrichment (6-mer frequency, TF over GST control) in the test with ERF; 1.04 fold enrichment (6-mer frequency, TF over GST control) in the test with ETV3L; 1.1 fold enrichment (6-mer frequency, TF over GST control) with ETS2; 1.1 fold enrichment (6-mer frequency, TF over GST control) with SPDEF; 1.06 fold enrichment (6-mer frequency, TF over GST control) in the test with ETV7; 1.07 fold enrichment (6-mer frequency, TF over GST control) in the test with ELF5. In addition, the binding signal was 1.1 fold enrichment (6-mer frequency, TF over GST control) with ETV3 and 1.14 fold enrichment (6-mer frequency, TF over GST control) with ETV6.
As to CACATA, the binding signal with ERF is 1.17 fold enrichment (6-mer frequency, TF over GST control); with ETV3L, 1.19 fold enrichment (6-mer frequency, TF over GST control); with ETS2 it was 1.1 fold enrichment (6-mer frequency, TF over GST control); with SPDEF, 1.11 fold enrichment (6-mer frequency, TF over GST control); in the test with ETV7, 1.03 fold enrichment (6-mer frequency, TF over GST control); in the test with ELF5, 1.05 fold enrichment (6-mer frequency, TF over GST control). For the same sequence, the binding signal in the test with ETV3 is 1.09 fold enrichment (6-mer frequency, TF over GST control); with ETV6, 1.1 fold enrichment (6-mer frequency, TF over GST control).
Regarding ACCGCT, the binding signal with ERF is 1.21 fold enrichment (6-mer frequency, TF over GST control); in the test with ETV3L, 1.12 fold enrichment (6-mer frequency, TF over GST control); with ETS2 it was 1.1 fold enrichment (6-mer frequency, TF over GST control); with SPDEF, 1.06 fold enrichment (6-mer frequency, TF over GST control); in the test with ETV7, 1.13 fold enrichment (6-mer frequency, TF over GST control); with ELF5, 1.05 fold enrichment (6-mer frequency, TF over GST control). Besides, the binding signal with ETV3 is 1.04 fold enrichment (6-mer frequency, TF over GST control); with ETV6 it was 1.15 fold enrichment (6-mer frequency, TF over GST control).
As for AAAAGA, the binding signal is 1.24 fold enrichment (6-mer frequency, TF over GST control) in the test with ERF; 1.1 fold enrichment (6-mer frequency, TF over GST control) in the test with ETV3L; 1.22 fold enrichment (6-mer frequency, TF over GST control) with ETS2; 1.1 fold enrichment (6-mer frequency, TF over GST control) with SPDEF; 1.1 fold enrichment (6-mer frequency, TF over GST control) in the test with ETV7; 1.13 fold enrichment (6-mer frequency, TF over GST control) with ELF5. Besides, the binding signal is 1.07 fold enrichment (6-mer frequency, TF over GST control) in the test with ETV3 and 1.21 fold enrichment (6-mer frequency, TF over GST control) in the test with ETV6.
